# HCMV antiviral – qHTS Assay for inhibitors of the human cytomegalovirus (HCMV); 410,000 tested, 4.5% active; AID 1259415, 2018; activity change, negative = inhibition, % at 57.5 µM; HFF cells, HCMV-luciferase reporter, 72 h; stronger effect = lower value; in the data active means activity change below about -60%; inconclusive means no clear call, values can overlap the other calls; inactive means above about -39%; further: on the % scale 0 is the no-effect control and ±100 the full control effect
#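 Two compound doses tested in HFFs infected with HCMV-luciferase, MOI 1 PFU/cell, 72 h at 37C. Lysate luminescence read with OneGlo; data normalized against buffer-only and 10uM Salinomycin inhibitor controls.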
# HCV inh – qHTS Assay for Inhibitors of Hepatitis C Virus (HCV); Potency, µM (doses to about 41.8 µM), inactives show at the top dose activity change, negative = inhibition, most hits filed as inhibitors; Huh7.5.1 HCVcc-Cre infection, luciferase reporter, 44 h; AID 651820, 2012; 340,000 tested, 3.4% active; further: potency means the concentration at half of the fitted maximal effect; on the % scale 0 is the no-effect control and ±100 the full control effect
#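 Luciferase read-out (15 sec integration) after a 15 min room-temperature substrate step quantifies HCVcc-Cre infection. Cells, 1,000 per well, had compound added 4 h post-plating, then virus at ~0.5 moi, and were cultured 44 h.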
# Pf growth 48h – Primary qHTS for delayed death inhibitors of the malarial parasite plastid, 48 hour incubation | P. falciparum luciferase growth in erythrocytes, 48 h | Potency, µM (titrated, usually from 28.7 µM), without a hit: at the top dose activity change, negative = inhibition, actives largely listed as inhibitors | 310,000 tested, 5.9% active | AID 504832, 2011; further: potency means the concentration at half of the fitted maximal effect; on the % scale 0 is the no-effect control and ±100 the full control effect
#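 Growth was read as firefly luciferase luminescence after a 48 h, 37 C, 5% CO2 exposure of compounds to reporter-bearing P. falciparum cultures (0.1% parasitemia, 2% hematocrit final) in Albumax-supplemented RPMI 1640.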
# Pf growth 96h – Primary qHTS for delayed death inhibitors of the malarial parasite plastid, 96 hour incubation. P. falciparum luciferase reporter growth, 96 h. Potency, µM (doses to about 28.7 µM), without a hit: top-dose activity change, negative = inhibition, usual class: inhibitors. AID 504834, 2011. 320,000 tested, 6.9% active; further: potency means the concentration at half of the fitted maximal effect; on the % scale 0 is the no-effect control and ±100 the full control effect
#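 Two parasite generations (96 h, 37 C, 5% CO2) of compound exposure in infected erythrocytes (0.05% parasitemia, 2% hematocrit). Luciferase-reporter P. falciparum; decreased luminescence indicates inhibited growth, aimed at apicoplast-acting delayed death.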
# Cycloheximide cs – Cycloheximide Counterscreen for Small Molecule Inhibitors of Shiga Toxin | cell reporter, cycloheximide protein synthesis inhibition counterscreen | max response, % | 300,000 tested, 12% active | AID 2314, 2010; in the data active means max response mostly above about 13%, no sharp cut-off; inactive means mostly below about 14%; further: read at 38.3 µM for the half of the compounds with a filed dose; 0% is about no effect
# Shiga inhibitor – A qHTS for Small Molecule Inhibitors of Shiga Toxin. Vero cells, Shiga toxin protein synthesis inhibition reporter. inhibition, % at 38.7 µM. 290,000 tested, 9.2% active. AID 2315, 2010; in the data active means inhibition mostly above about 28%, no sharp cut-off; inactive means mostly below about 43%; further: 0% is about no effect
# * = called active by the depositor; i = inactive; ? = inconclusive; nt = not tested or not shown; [ ] = remark or other dose. Shown are actives, neighbours in structure and some others; about 21% of the full set was active somewhere. Unless noted, the call rests on the fitted dose curve; in most records, active means well fitted inhibition curve with a large enough effect; inconclusive means small, poorly fitted or top-dose-only effect, or another doubt; inactive means no such curve, though single readings can be large or run the other way.
SMILES,HCMV antiviral,HCV inh,Pf growth 48h,Pf growth 96h,Cycloheximide cs,Shiga inhibitor
COc1ccc2nc(SCC(=O)NCc3ccc(S(N)(=O)=O)cc3)[nH]c2c1,29,-2%,18%,?,-2,-7
CCOC(=O)c1ccc(NC(=O)C2=C(C)Nc3nc(CCCO)nn3C2c2ccc(OC)cc2)cc1 (stereo unspecified),-17,2%,?,?,44*,66*
Cc1n[nH]c(=O)nc1NCc1ccc(Cl)cc1,24,4%,-4%,21%,-3,-19
CN(C(=S)NC(=O)c1ccc(F)cc1)C1CCCCC1,5,7%,?,?,19*,29
C[C@H](NC(=O)c1ccc2ccccc2c1)C(=O)N1CCC2(CC1)NCCc1[nH]cnc12,-16,?,-3%,22%,-4,8
O=C(Nc1nccs1)c1csc2c1CCCC2,0,-14%,61%,?,36*,88*
COc1cc(/C=N/NC(=O)c2cc(C3CC3)[nH]n2)ccc1O,-30,-3%,2%,10%,16*,40
COc1cc(SC)ccc1C(=O)Nc1nc2ccccc2[nH]1,-98*,-15%,?,0.17µM*,-12,-23
CCOc1ccc(NC(=O)c2cc(=O)c3cc(CC)ccc3o2)cc1,-14,nt,nt,nt,nt,nt
CCc1nnc2c(N3CCN(c4cccc(C(F)(F)F)c4)CC3)nc3ccccc3n12,0,nt,nt,nt,nt,nt
C/C(=N\Nc1ccc(Cl)cc1)c1c(O)cc(C)oc1=O,-33,-1%,i,103%,18,12
O=C(CSc1cn(CC(=O)N2CCCC2)c2ccccc12)Nc1cc(C(F)(F)F)ccc1Cl,12,nt,nt,nt,nt,nt
Cc1ccc(OCC(=O)NCCNC(=O)c2ccc(C)nc2)cc1,104,24%,-2%,-6%,-7,-11
Cc1cc(C(=O)Nc2ccon2)cs1,9,10%,24%,?,10,18
CCn1cc(Cl)c(C(=O)Nc2ccc(OC)c(OC)c2)n1,-3,?,25%,-23%,21*,55*
Cc1c(F)cccc1NS(=O)(=O)c1ccc2c(c1)c(C)cc(=O)n2C,6,-8%,-3%,10%,4,-18
Cc1cc(NC(=O)Cn2cnc3sc(C)c(C)c3c2=O)no1,-8,8%,nt,nt,nt,nt
CSc1ccccc1NC(=O)c1ccc(CN2CCOCC2)cc1,18,6%,-15%[5.75 µM],-19%,13*,52*
CCOc1ccc(-n2c(SCC(=O)N3CCc4ccccc43)nc3c([nH]c4ccccc43)c2=O)cc1,4,nt,nt,nt,nt,nt
C#CCN(C[C@H]1[C@H](OC(=O)NCCCCCC)[C@H](OC(=O)NCCCCCC)CN(C(=O)OC(C)C)N1C(=O)OC(C)C)S(=O)(=O)c1ccc(C)cc1,-6,nt,nt,nt,nt,nt
COc1cccc(Nc2nnc(SCN3C(=O)c4ccccc4C3=O)s2)c1,40,-1%,63%,140%,6,3
CC(=O)c1ccc(NC(=O)c2cnn3ccccc23)cc1,?,?,nt,10µM*,44*,55*
Cc1ccc(SCc2nc(-c3ccccc3)no2)cc1,-22,-1%,18%,2%,28*,12
CCOc1ccc(C(=O)COC(=O)CC)cc1,-28,7%,-14%,?,23*,42*
Cc1cc(C(=O)Nc2c(F)cc(F)cc2Br)no1,56,-1%,22%,-2%,14*,26
SMILES,HCMV antiviral,HCV inh,Pf growth 48h,Pf growth 96h,Cycloheximide cs,Shiga inhibitor
CCOc1cc(CNCCCN2CCOCC2)ccc1OCC(=O)Nc1cccc2ccccc12,?,14µM*,2.9µM*,2.6µM*,2,-12
O=S(=O)(NCCOCC(F)(F)F)c1ccc2oc3ccccc3c2c1,-38,?,12µM*,0%,7,-12
CCOC(=O)CCNc1n[nH]c(=O)[nH]c1=O,-19,2%,6%,0%,-2,-6
COC(=O)c1c(NC(=O)CN2CCCc3ccccc32)sc(C)c1C,?,?,?,?,-2,22
CCNC(=O)COC(=O)c1cc(C)n(-c2ccccc2)c1C,2,7%,-5%,-1%,41*,62*
CC(C)c1nnc(NC(=O)c2cnccn2)s1,44,3%,72%,-29%,17*,38*
CCOC(=O)c1c(C)oc2nc(C)nc(N3CCN(c4cccc(C)c4C)CC3)c12,6,nt,nt,nt,nt,nt
CCCCNC(=O)C(NC(=O)c1ccc2ccccc2c1)C(=O)c1ccccc1 (stereo unspecified),-64*,nt,nt,nt,nt,nt
Cc1ccc(S(=O)(=O)N2CCN(C(=O)COC(=O)Cc3ccc(F)cc3)CC2)c(C)c1,10,6%,10%,5%,nt,nt
COc1ccc(OC)c(C(=O)c2coc3ccc(O)c(CN(C)C)c23)c1,-19,5%,4%,11%,-1,-4
Cc1cc(C)c[n+](CC(=O)c2ccc(NC(=O)c3ccccc3)cc2)c1,-32,-1%,?,27%,1,6
CCN1CCN(/C=N/c2nc3c(s2)CCCC3)CC1,-69*,?,nt,-11%,19*,-19
O=C(CNS(=O)(=O)c1cccs1)N1CCN(c2ccccc2F)CC1,28,-10%,27%,?,35*,71*
COCCOC(=O)c1[nH]c2c(c1C)C(=O)CC(c1ccc(N(C)C)cc1)C2 (stereo unspecified),31,13µM*,12µM*,?,14*,14
CCn1c(=O)c2cc(C(=O)NCCCN(C)Cc3ccccc3)sc2c2ccccc21,-70*,nt,nt,nt,nt,nt
Cc1ccc2cc(CNC(C)C)c(=O)[nH]c2c1,-25,-2%,nt,5.2µM*,-1,-5
Cn1c(=O)c2c(ncn2C[C@@H](O)CO)n(C)c1=O,nt,nt,-4%[12.8 µM],12%[12.8 µM],nt,nt
O=C(NCC(c1cccnc1)N1CCN(Cc2ccccc2)CC1)C(=O)Nc1cccc(F)c1 (stereo unspecified),17,nt,nt,nt,nt,nt
C/C(=N\Nc1cccc2ccccc12)c1c(O)n(Cc2ccccc2)c(=O)[nH]c1=O,20,-6%,15µM*,?,1,-4
Cc1cc(C)c2nc(C)cc(N/N=C/c3ccc(O)cc3)c2c1,-100*,11µM*,0.13µM*,-2%,-12,-10
